“And” between values parts separate entries of the source, which are not always exact repeats. Identical values can stand only once. Results filed as inconclusive are left out. The source made the active and inactive calls. Unless noted, the call rests on the fitted dose curve; in most records, active means well fitted curve in the direction sought with a large enough effect; inconclusive means small, poorly fitted or top-dose-only effect, or another doubt; inactive means no such curve, though single readings can be large; an effect the other way counts as inactive or inconclusive.
Tests used:
[1] = NS1 protein of Zika virus - qHTS assay to identify small molecule inhibitors in human HEK 293 cells (AID 1347053); further: nearly all actives have a fitted effect of over 55% in size; further: potency means the concentration at half of the fitted maximal effect
Summary of the method: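 Compound-treated (1 h pre-infection) HEK 293 cells infected with ZIKV MR766, MOI = 0.5; after 24 h at 37 C, NS1 read by TR-FRET; data normalized to uninfected and infected controls.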

[2] = qHTS of pediatric cancer cell lines to identify multiple opportunities for drug repurposing: Primary screen for TC32 cells (AID 1347089); further: nearly all actives have a fitted effect of over 60% in size; further: potency means the concentration at half of the fitted maximal effect
Summary of the method: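 Luminescent ATP read-out (CellTiter-Glo) of metabolically active TC32 cells after 48 h exposure. Concentration-response curves came from 11-point (MIPE, 0.78 nM–46 µM) or 8-point (NPC, 0.59 nM–46 µM) primary titrations; follow-up used 11 points.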

[3] = qHTS of pediatric cancer cell lines to identify multiple opportunities for drug repurposing: Primary screen for DAOY cells (AID 1347090); further: nearly all actives have a fitted effect of over 55% in size; further: potency means the concentration at half of the fitted maximal effect
Summary of the method: (§1)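 Viability measured as metabolically active cells via CellTiter-Glo luminescence following 48 hours of compound exposure, 11-point dilutions in confirmatory testing. 500-1,000 cells/well plated 5 hours before dosing; controls were DMSO and 2.3 µM bortezomib.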

[4] = qHTS of pediatric cancer cell lines to identify multiple opportunities for drug repurposing: Primary screen for SJ-GBM2 cells (AID 1347091); further: potency means the concentration at half of the fitted maximal effect
Summary of the method: as §1

[5] = qHTS of pediatric cancer cell lines to identify multiple opportunities for drug repurposing: Primary screen for BT-37 cells (AID 1347094); further: series mostly up to about 57 µM
Summary of the method: (§2)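 Primary screen of approved and investigational compounds on cells in growth media at 37 degrees C, 5% CO2. MIPE set at 11-point and NPC set at 8-point dilutions; viability scored by ATP-based luminescence at 48 hours.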

[6] = qHTS of pediatric cancer cell lines to identify multiple opportunities for drug repurposing: Primary screen for NB-EBc1 cells (AID 1347095); further: potency means the concentration at half of the fitted maximal effect
Summary of the method: as §2

[7] = qHTS of pediatric cancer cell lines to identify multiple opportunities for drug repurposing: Primary screen for U-2 OS cells (AID 1347096); further: nearly all actives have a fitted effect of over 50% in size; further: potency means the concentration at half of the fitted maximal effect
Summary of the method: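 Viability after 48 h compound treatment at 37C, 500-1,000 cells/well, read as ATP luminescence with CellTiter-Glo. Primary screens used 11-point (MIPE, 0.78 nM-46 µM) or 8-point (NPC, 0.59 nM-46 µM) final concentrations; follow-up screens used 11-point dilutions.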

[8] = qHTS of pediatric cancer cell lines to identify multiple opportunities for drug repurposing: Primary screen for Saos-2 cells (AID 1347097); further: nearly all actives have a fitted effect of over 40% in size
Summary of the method: as §2

[9] = qHTS of pediatric cancer cell lines to identify multiple opportunities for drug repurposing: Primary screen for SK-N-SH cells (AID 1347098); further: nearly all actives have a fitted effect of over 65% in size; further: potency means the concentration at half of the fitted maximal effect
Summary of the method: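 Cells (500-1,000/well) rested 5 h, then received compounds for 48 h; metabolically active cells were measured by CellTiter-Glo luminescence. Final concentrations spanned up to 46 µM (MIPE, 11-point) or 0.59 nM-46 µM (NPC, 8-point) in primary screens, 11-point in follow-ups.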

[10] = qHTS of pediatric cancer cell lines to identify multiple opportunities for drug repurposing: Primary screen for A673 cells (AID 1347092); further: nearly all actives have a fitted effect of over 45% in size; further: potency means the concentration at half of the fitted maximal effect
Summary of the method: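 Cell viability of A673 measured by CellTiter-Glo ATP luminescence after 48 hours compound exposure. Dilution series spanned 0.78 nM to 46 µM (MIPE, 11-point) or 0.59 nM to 46 µM (NPC, 8-point); bortezomib 2.3 uM positive control.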

[11] = qHTS of pediatric cancer cell lines to identify multiple opportunities for drug repurposing: Primary screen for SK-N-MC cells (AID 1347093); further: potency means the concentration at half of the fitted maximal effect
Summary of the method: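 Metabolically active cells were quantified by ATP-dependent luminescence (CellTiter-Glo, 15 min at room temperature) following 48 h treatment. Cells had been plated at 500-1,000 per well and settled for 5 h beforehand.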

[12] = molecular target: Atrial natriuretic peptide receptor 1 (Homo sapiens) (UniProt P16066); test: Natriuretic polypeptide receptor (hNpr1) antagonism - Pilot screen (AID 1347049; calls by dose curve;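 further: agonist-evoked cGMP luminescence read 20 min after hNppA addition; series mostly up to about 58 µM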)
Summary of the method: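 cGMP-sensor HEK293/hNpr1 cells, 1500/well, plated overnight at 37C. 2% GloSensor reagent, 2 h RT. Compound (23 nL pin transfer) 30 min RT, baseline luminescence pre-read. 0.1 nM hNppA, 20 min RT, post-read.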

[13] = molecular target: Atrial natriuretic peptide receptor 2 (Homo sapiens) (UniProt P20594); test: Natriuretic polypeptide receptor (hNpr2) antagonism - Pilot subtype selectivity assay (AID 1347050; calls by dose curve)
Summary of the method: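 Luminescence from a genetically encoded cGMP luciferase biosensor in hNpr2-expressing HEK293 cells is read before and 20 min after adding 1 nM hNppC. Test compounds, in interplate 1:5 titrations, are added 30-50 min ahead of the agonist.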

[14] = molecular target: T1, Tyrosine-protein phosphatase non-receptor type substrate 1 (Homo sapiens) + Leukocyte surface antigen CD47 (Homo sapiens) (UniProt P78324+Q08722); test: CD47-SIRPalpha protein protein interaction - LANCE assay qHTS validation (AID 1347057; active means well fitted curve in the direction sought with a large enough effect in the signal ratio, with a control signal flat, not every such curve was filed as active; the % refers to the signal ratio; further: series mostly up to about 38 µM)
Summary of the method: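 Inhibition of soluble CD47/SIRPalpha ectodomain association by titrated compounds, measured as 665/615 nm time-resolved FRET ratio after sequential 30 min room-temperature incubations.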

[15] = molecular target: T1, Tyrosine-protein phosphatase non-receptor type substrate 1 (Homo sapiens) + Leukocyte surface antigen CD47 (Homo sapiens); test: CD47-SIRPalpha protein protein interaction - Alpha assay qHTS validation (AID 1347059);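 further: bead proximity luminescence from CD47 binding SIRPalpha after compound preincubation with SIRPalpha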
Summary of the method: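 SIRPalpha-biotin 25 nM + cpd, 30 min RT, dark; add CD47-His 12.5 nM, 30 min; add Ni-NTA/SAV beads 10 ug/mL, 30 min; AlphaScreen. Buffer PBS pH 7.4 + 0.05% IGEPAL CA-630. Non-biotinylated SIRPalpha as control inhibitor.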

[16] = molecular target: Parathyroid hormone/parathyroid hormone-related peptide receptor (Homo sapiens) (UniProt Q03431); test: qHTS for PTHR1 Agonists: Optimization Screen against the NCGC LOPAC library (AID 1347079);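 further: GloSensor cAMP luminescence in HEK-293 GP2 cells expressing human PTHR1 with IBMX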
Summary of the method: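 Signal increase flags agonism. GP2 cells, derived from HEK-293, express human PTHR1 and a GloSensor cAMP construct.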

[17] = qHTS of pediatric cancer cell lines to identify multiple opportunities for drug repurposing: Primary screen for NB1643 cells (AID 1347099); further: nearly all actives have a fitted effect of over 50% in size; further: potency means the concentration at half of the fitted maximal effect
Summary of the method: as §2

[18] = Natriuretic polypeptide receptor (hNpr1) antagonism - Pilot counterscreen GloSensor control cell line (AID 1347045; calls by dose curve; further: series mostly up to about 38 µM)
Summary of the method: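 The SNP-driven cGMP luminescence signal (50 uM, 20 min, room temperature) was measured in GloSensor HEK293 control cells. Compounds were tested as a LOPAC titration series and preincubated for 30-50 min.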

[19] = molecular target: T1, Tyrosine-protein phosphatase non-receptor type substrate 1 (Homo sapiens) + Leukocyte surface antigen CD47 (Homo sapiens); test: CD47-SIRPalpha protein protein interaction - HTRF assay qHTS validation (AID 1347058; active means well fitted curve in the direction sought with a large enough effect in the signal ratio, not every such curve was filed as active; the % refers to the signal ratio; further: series mostly up to about 38 µM)
Summary of the method: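 Soluble extracellular domains (6His-CD47, Avi-tag-biotinylated SIRPalpha) in PBS pH 7.4 with 0.05% IGEPAL CA-630. Compounds were preincubated 30 min at RT with CD47 and anti-His-Eu, then SIRPalpha and SAV-XL665 were added. TR-FRET 665/615 ratio.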

Measured: Potency

Atrial natriuretic peptide receptor 2 (Homo sapiens), sequence (P20594 whole entry, looked up): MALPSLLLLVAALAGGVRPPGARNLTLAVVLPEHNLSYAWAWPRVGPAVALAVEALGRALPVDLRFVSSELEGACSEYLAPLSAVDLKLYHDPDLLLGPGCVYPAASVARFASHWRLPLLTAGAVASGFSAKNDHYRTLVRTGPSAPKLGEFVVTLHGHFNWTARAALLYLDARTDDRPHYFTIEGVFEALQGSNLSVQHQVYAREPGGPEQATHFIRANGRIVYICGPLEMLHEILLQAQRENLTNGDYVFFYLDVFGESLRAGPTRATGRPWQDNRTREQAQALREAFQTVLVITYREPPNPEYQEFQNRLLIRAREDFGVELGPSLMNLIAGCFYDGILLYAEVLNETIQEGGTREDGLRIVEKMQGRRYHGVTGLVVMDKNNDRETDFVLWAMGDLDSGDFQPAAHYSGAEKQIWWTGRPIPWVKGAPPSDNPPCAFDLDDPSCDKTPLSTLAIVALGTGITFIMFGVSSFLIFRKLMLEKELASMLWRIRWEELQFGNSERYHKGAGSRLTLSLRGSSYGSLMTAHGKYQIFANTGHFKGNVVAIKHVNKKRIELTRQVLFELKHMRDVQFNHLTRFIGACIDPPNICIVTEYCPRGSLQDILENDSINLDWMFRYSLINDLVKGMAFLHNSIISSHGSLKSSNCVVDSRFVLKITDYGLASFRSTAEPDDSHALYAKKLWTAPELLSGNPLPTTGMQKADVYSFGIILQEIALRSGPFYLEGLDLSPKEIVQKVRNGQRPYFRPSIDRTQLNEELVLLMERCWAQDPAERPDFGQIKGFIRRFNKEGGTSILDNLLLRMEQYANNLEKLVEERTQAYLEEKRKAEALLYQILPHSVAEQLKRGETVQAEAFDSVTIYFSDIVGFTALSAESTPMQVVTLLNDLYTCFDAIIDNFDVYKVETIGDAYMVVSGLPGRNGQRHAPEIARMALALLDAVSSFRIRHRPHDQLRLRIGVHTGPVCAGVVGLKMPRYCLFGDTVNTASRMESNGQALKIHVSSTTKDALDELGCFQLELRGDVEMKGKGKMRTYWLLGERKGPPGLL
T1 sequence (P78324 whole entry, looked up, the tested form may be a part): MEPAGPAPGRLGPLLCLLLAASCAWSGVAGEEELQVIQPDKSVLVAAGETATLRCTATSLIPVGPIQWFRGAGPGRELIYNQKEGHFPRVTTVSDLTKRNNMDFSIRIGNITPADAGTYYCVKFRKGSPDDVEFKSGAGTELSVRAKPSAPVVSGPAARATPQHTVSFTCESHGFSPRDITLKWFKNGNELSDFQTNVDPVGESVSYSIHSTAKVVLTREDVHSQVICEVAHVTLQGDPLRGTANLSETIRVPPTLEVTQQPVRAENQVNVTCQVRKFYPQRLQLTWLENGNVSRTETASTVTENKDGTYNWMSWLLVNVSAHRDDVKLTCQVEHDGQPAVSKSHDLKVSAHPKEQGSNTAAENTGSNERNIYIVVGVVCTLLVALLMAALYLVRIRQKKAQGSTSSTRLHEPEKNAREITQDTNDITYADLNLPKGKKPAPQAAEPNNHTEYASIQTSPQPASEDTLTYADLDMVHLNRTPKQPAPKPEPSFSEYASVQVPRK
T1 sequence (Q08722 whole entry, looked up, the tested form may be a part): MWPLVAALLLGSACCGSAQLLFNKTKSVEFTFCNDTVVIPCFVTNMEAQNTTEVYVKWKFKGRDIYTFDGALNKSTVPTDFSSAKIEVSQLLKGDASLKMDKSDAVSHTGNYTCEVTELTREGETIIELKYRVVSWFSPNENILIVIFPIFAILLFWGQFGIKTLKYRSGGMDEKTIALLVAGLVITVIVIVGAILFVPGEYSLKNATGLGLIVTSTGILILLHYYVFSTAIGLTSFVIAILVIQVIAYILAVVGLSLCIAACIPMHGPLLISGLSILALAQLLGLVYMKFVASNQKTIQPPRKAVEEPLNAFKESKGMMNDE
Parathyroid hormone/parathyroid hormone-related peptide receptor (Homo sapiens), sequence (Q03431 whole entry, looked up): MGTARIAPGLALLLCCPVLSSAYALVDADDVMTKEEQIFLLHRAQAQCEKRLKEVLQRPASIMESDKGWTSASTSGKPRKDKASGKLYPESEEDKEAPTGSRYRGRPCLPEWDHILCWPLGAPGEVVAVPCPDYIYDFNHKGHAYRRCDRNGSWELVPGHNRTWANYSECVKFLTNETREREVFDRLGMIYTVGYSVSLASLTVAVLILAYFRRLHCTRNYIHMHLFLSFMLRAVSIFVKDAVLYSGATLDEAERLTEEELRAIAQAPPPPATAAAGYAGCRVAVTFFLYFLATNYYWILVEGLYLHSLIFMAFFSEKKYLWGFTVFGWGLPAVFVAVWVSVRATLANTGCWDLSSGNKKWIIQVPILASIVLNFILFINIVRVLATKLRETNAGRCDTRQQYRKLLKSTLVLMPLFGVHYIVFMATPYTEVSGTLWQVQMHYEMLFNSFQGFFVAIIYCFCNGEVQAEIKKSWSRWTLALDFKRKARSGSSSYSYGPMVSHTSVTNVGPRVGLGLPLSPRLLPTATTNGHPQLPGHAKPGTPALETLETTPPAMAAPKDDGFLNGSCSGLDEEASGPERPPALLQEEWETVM
Atrial natriuretic peptide receptor 1 (Homo sapiens), sequence (P16066 whole entry, looked up): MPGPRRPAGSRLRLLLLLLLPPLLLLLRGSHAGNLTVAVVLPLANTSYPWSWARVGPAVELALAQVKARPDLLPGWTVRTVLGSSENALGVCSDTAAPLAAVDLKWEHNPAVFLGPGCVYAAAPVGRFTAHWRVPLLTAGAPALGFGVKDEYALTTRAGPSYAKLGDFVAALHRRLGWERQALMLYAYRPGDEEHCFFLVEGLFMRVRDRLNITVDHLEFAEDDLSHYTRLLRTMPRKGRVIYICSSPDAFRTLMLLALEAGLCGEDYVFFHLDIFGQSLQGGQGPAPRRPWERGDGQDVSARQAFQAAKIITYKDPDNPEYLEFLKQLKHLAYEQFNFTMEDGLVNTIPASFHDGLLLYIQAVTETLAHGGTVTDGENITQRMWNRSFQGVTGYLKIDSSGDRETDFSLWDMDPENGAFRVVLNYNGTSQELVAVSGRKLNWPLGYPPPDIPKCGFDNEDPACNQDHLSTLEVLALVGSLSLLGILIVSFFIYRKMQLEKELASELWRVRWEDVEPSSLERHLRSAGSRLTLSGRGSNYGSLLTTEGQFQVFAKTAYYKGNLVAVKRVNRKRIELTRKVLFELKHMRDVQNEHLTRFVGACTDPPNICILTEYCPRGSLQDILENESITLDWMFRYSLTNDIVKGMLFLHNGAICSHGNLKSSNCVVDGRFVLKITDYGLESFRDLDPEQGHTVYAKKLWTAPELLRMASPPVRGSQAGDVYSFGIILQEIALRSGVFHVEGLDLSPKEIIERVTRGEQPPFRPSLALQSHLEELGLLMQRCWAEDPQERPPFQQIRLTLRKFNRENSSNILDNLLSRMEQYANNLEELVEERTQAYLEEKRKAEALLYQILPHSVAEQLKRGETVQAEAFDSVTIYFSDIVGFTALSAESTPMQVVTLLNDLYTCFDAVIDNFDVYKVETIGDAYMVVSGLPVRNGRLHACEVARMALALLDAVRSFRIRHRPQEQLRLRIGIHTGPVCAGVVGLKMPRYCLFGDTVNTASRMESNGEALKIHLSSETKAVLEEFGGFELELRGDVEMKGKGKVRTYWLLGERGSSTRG

COc1ccc2nc(S(=O)Cc3ncc(C)c(OC)c3C)[nH]c2c1 (centres undefined)
inactive: [1] | [2] | [3] | [4] | [5] | [6] | [7] | [8] | [9]

Cc1ccc(-n2nc(C(C)(C)C)cc2NC(=O)Nc2ccc(OCCN3CCOCC3)c3ccccc23)cc1
inactive: [1] | [2] | [4] | [5] | [6] | [7] | [8]
active: [10] 4.69 µM | [11] 662 nM | [9] 0.541 µM

CC1(C)CNc2cc(NC(=O)c3cccnc3NCc3ccncc3)ccc21
active: [2] 26.2 µM | [3] 1.18 µM | [6] 9.35 µM
inactive: [1] | [7]

OC[C@H](Cc1ccccc1)Nc1nc(Oc2ccc3c(c2)CCC3)nc2c1ncn2Cc1ccc(-c2ccccc2)cc1
active: [1] 4.18 µM | [3] 11.8 µM | [11] 1870 nM
inactive: [2] | [10] | [7] | [9]

OCCC#Cc1nc(-c2ccc(F)cc2)c(-c2ccncc2)n1CCCc1ccccc1
inactive: [1] | [2] | [9]
active: [4] 23.5 µM | [10] 18.7 µM | [11] 18700 nM | [6] 16.6 µM

c1ccc(-c2nn3c(c2-c2ccnc4cc(OCCN5CCOCC5)ccc24)CCC3)nc1
inactive: [1] | [2] | [3] | [11] | [7] | [9]

CC(C=CC1=C(C)CCCC1(C)C)=CC=CC(C)=CC(=O)O
active: [3] 7.43 µM | [10] 14.8 µM and 296 nM | [11] 8.33 µM and 1.48 µM
inactive: [1] | [2] | [5] | [6] | [7]

Cc1[nH]c(=O)c(C#N)cc1-c1ccncc1
inactive: [12] | [13] | [14] | [15] | [16] | [3] | [4] | [10] | [5] | [6] | [7] | [8]

Cn1c(=O)c(F)c(Nc2ccc(I)cc2F)c2c(=O)n(C[C@@H](O)CO)cnc21
inactive: [1] | [2] | [4] | [10]
active: [3] 18.7 µM | [7] 5.9 µM | [9] 6.81 µM

CCC(=O)N[C@H]1CC[C@H](C(=O)N(C)c2ccc(-c3nc4ccccc4o3)cc2)C1
inactive: [1] | [2] | [6] | [7] | [8]
active: [3] 5.9 µM | [10] 3.72 µM | [11] 833 nM | [9] 0.961 µM | [17] 1.66 µM

CNCc1ccc(-c2[nH]c3cc(F)cc4c3c2CCNC4=O)cc1
active: [10] 4.69 µM
inactive: [1] | [2] | [3] | [4] | [7] | [8]

Cc1cn[nH]c1
inactive: [18] | [12] | [13] | [14] | [19] | [15] | [16] | [2] | [3] | [10] | [11] | [7] | [8] | [9] | [17]

CNC[C@H](O)c1cccc(O)c1
inactive: [18] | [12] | [13] | [14] | [19] | [15] | [16] | [2] | [3] | [4] | [10] | [11] | [5] | [6] | [7] | [8] | [17]

NNCCc1ccccc1
inactive: [12] | [13] | [1] | [14] | [15] | [16] | [2] | [3] | [5] | [6] | [8]

Cn1cc(-c2ccc3nnc(C(F)(F)c4ccc5ncccc5c4)n3n2)cn1
inactive: [1] | [2] | [3] | [10] | [11] | [7] | [17]

CCN(c1ccccc1)c1cc(NC)[n+](C)c(C)n1
inactive: [1] | [2] | [3] | [11] | [7] | [8] | [17]

N=c1nc(N2CCCCC2)cc(N)n1O
inactive: [12] | [13] | [1] | [16] | [2] | [3] | [4] | [5] | [6] | [7] | [8] | [17]

Cc1ccc(N(CC2=NCCN2)c2cccc(O)c2)cc1
active: [10] 18.7 µM and 16.8 µM
inactive: [12] | [13] | [1] | [16] | [2] | [3] | [4] | [5] | [6] | [7] | [17]

O=C(NOC[C@H](O)CO)c1ccc(F)c(F)c1Nc1ccc(I)cc1F
inactive: [1] | [2] | [4] | [8]
active: [3] 18.7 µM | [10] 5.9 µM | [11] 46.9 nM | [9] 0.341 µM

C[C@]12CCC(=O)C=C1CC[C@@H]1[C@@H]2[C@@H](O)C[C@@]2(C)[C@H]1CC[C@]2(O)C(=O)CO
inactive: [12] | [13] | [16] | [2] | [3] | [10] | [11] | [5] | [6] | [7] | [8]

O=C(O)[C@@H](c1ccc(OCc2ccc3ccccc3n2)cc1)C1CCCC1
inactive: [1] | [2] | [3] | [4] | [10] | [11] | [5] | [7] | [8] | [9]

Nc1nc2c(ncn2COCCO)c(=O)[nH]1
inactive: [18] | [13] | [1] | [14] | [19] | [15] | [16] | [2] | [3] | [10] | [5] | [6] | [7] | [8] | [9] | [17]

From PubChem BioAssay (NCATS)
